In PubChem BioAssay (NCATS):
Records with an inconclusive call do not appear. Active and inactive are the calls of the source. Calls come from the whole dose curve; as a rule, active = well fitted cell-killing curve with a large enough effect; inconclusive = small, poorly fitted or top-dose-only effect, or effect the other way; inactive = flat fitted curve, though single readings scatter.

Tests used:
Assay in all cases: Primary qHTS to identify gynecologic anti-cancer compounds using libraries of approved drugs and bioactive compounds (AID 1345084); note: nearly all actives have a fitted effect of over 55% in size
Conditions in all cases: Gynecologic cancer cell panel viability, ATPlite luminescence, 48 h; series mostly up to 57.5 µM
OV90 = test system: OV90
Outline: (§1)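 Cells, 1,000 per well, were allowed to settle for 16 h at 37 C before compound addition. Five concentrations were tested for 48 h, and viability was read by ATPlite luminescence after 15 min at room temperature.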

PA-1 = test system: PA-1
Outline: as §1

Tov-21-G = test system: Tov-21-G
Outline: as §1

Tov112D = test system: Tov112D
Outline: as §1
% is set by controls: 0 for no effect and ±100 for the full control effect.

O=C(/C=C/N1C[C@@H]2C[C@@H]1CN2c1ccccn1)c1ccccc1O
inactive: Potency (OV90) | Potency (PA-1) | Potency (Tov-21-G) | Potency (Tov112D)

COc1cc(C(=O)OC[C@H]2O[C@@H](OC(C)(C)C(=O)O)[C@H](O)[C@@H](O)[C@@H]2O)cc(OC)c1O
inactive: Potency (OV90) | Potency (PA-1) | Potency (Tov-21-G) | Potency (Tov112D)

CC1CCC2(C(=O)O)CCC3(C)C(=CCC4C5(C)C[C@@H](O)[C@@H](O)C(C)(CO)C5CCC43C)C2C1(C)O (some centres not stated)
inactive: Potency (OV90) | Potency (PA-1) | Potency (Tov-21-G) | Potency (Tov112D)

H-DPPDPDRFYGMM-NH2
inactive: Potency (OV90) | Potency (PA-1) | Potency (Tov-21-G) | Potency (Tov112D)

C[C@@]1(O)[C@H](O)[C@@H](CO)O[C@H]1n1cnc2c(=O)[nH]c(N)nc21
inactive: Potency (OV90) | Potency (PA-1) | Potency (Tov-21-G) | Potency (Tov112D)

C=C[C@H]1[C@H](O[C@@H]2O[C@H](CO)[C@@H](O)[C@H](O)[C@H]2O)OC=C2C(=O)N3Cc4c([nH]c5ccccc5c4=O)[C@@H]3C[C@H]21
inactive: Potency (OV90) | Potency (PA-1) | Potency (Tov-21-G) | Potency (Tov112D)

CC1=C[C@@H]2[C@H]3[C@@H]4O[C@@](C)(CC[C@H]4O)[C@H]3CC(=O)[C@]23C(=O)N[C@@H](CC(C)C)[C@@H]3[C@@H]1C
inactive: Potency (OV90) | Potency (PA-1) | Potency (Tov-21-G) | Potency (Tov112D)

CC(=O)O[C@@H]1[C@H](O[C@@H]2O[C@H](CO)[C@@H](O)[C@H](O)[C@H]2O)[C@@H](O[C@@H]2O[C@@H](C)[C@H](O)[C@@H](O[C@@H]3O[C@H](CO)[C@@H](O)[C@H](O)[C@H]3O)[C@H]2O)[C@H](OC(=O)[C@]23CCC(C)(C)C[C@H]2C2=CCC4[C@@]5(C)C[C@H](O)[C@H](O[C@@H]6O[C@H](C(=O)O)[C@@H](O)[C@H](O)[C@H]6O)[C@@](C)(C(=O)O)C5CC[C@@]4(C)[C@]2(C)CC3)O[C@@H]1C (some centres not stated)
inactive: activity change, negative = cytotoxicity (OV90) 12.5% [at 6.55 µM] | activity change, negative = cytotoxicity (PA-1) 1.9% [at 6.55 µM] | activity change, negative = cytotoxicity (Tov-21-G) 0.569% [at 6.55 µM] | activity change, negative = cytotoxicity (Tov112D) 7.58% [at 6.55 µM]

COc1ccc(C(=O)CC(=O)O)c2c1C=CC(C)(C)O2
inactive: Potency (OV90) | Potency (PA-1) | Potency (Tov-21-G) | Potency (Tov112D)

C=C1CC[C@H]2[C@@](C)(CCC(OC3OC(CO)C(O)C(O)C3O)[C@@]2(C)CO)C1C(=O)CC1=CCOC1=O (some centres not stated)
inactive: Potency (OV90) | Potency (PA-1) | Potency (Tov-21-G) | Potency (Tov112D)

COC(=O)C1=CO[C@@H](O[C@@H]2O[C@H](CO)[C@@H](O)[C@H](O)[C@H]2O)[C@H]2[C@@H]1[C@H](O)[C@H](O)[C@]2(C)O
inactive: Potency (OV90) | Potency (PA-1) | Potency (Tov-21-G) | Potency (Tov112D)

CCCN(CCN1CCN(c2ccccc2OC)CC1)C1CCc2ncsc2C1 (configuration not stated)
inactive: Potency (OV90) | Potency (PA-1) | Potency (Tov-21-G) | Potency (Tov112D)

C[C@@H]1C[C@H]2OC(=O)[C@@]3(C)CCC[C@](C)(C23)[C@@]1(O)CCC1=CC(=O)OC1O (some centres not stated)
inactive: Potency (OV90) | Potency (PA-1) | Potency (Tov-21-G) | Potency (Tov112D)

C=C(C)[C@H]1CC[C@]2(C(=O)O)CC[C@]3(C)C(CCC4[C@@]5(C)CCC(=O)C(C)(C)C5CC[C@]43C)C12 (some centres not stated)
inactive: Potency (OV90) | Potency (PA-1) | Potency (Tov-21-G) | Potency (Tov112D)

CC1(C)C[C@H]2C=C(C=O)[C@]3(C(=O)O)C[C@]3(C)[C@H]2C1
inactive: Potency (OV90) | Potency (PA-1) | Potency (Tov-21-G) | Potency (Tov112D)

CCN1CCN(C(=O)N[C@@H](C(=O)N[C@@H]2C(=O)N3[C@@H]2SC(C)(C)[C@@H]3C(=O)O)c2ccccc2)C(=O)C1=O
inactive: Potency (OV90) | Potency (PA-1) | Potency (Tov-21-G) | Potency (Tov112D)

O=C(O)c1ccnc2cc(-c3nc4ccccc4n3CCN3CCCCC3)sc12
inactive: Potency (OV90) | Potency (PA-1) | Potency (Tov-21-G) | Potency (Tov112D)

CC1=C2C[C@@]3(C)C(CCC[C@@H]3C)C(O)C2(O)OC1=O (some centres not stated)
inactive: Potency (OV90) | Potency (PA-1) | Potency (Tov-21-G) | Potency (Tov112D)

Cc1cc(O[C@@H]2O[C@H](COC(=O)CC(=O)O)[C@@H](O)[C@H](O)[C@H]2O)c(C(C)C)cc1O
inactive: Potency (OV90) | Potency (PA-1) | Potency (Tov-21-G) | Potency (Tov112D)

COc1cc(CO)cc(OC)c1O[C@@H]1O[C@H](CO)[C@@H](O)[C@H](O)[C@H]1O
inactive: Potency (OV90) | Potency (PA-1) | Potency (Tov-21-G) | Potency (Tov112D)

COc1ccc(C2COc3cc(O)ccc3C2)c(O)c1OC (configuration not stated)
inactive: Potency (OV90) | Potency (PA-1) | Potency (Tov-21-G) | Potency (Tov112D)

Cn1cc(-c2c[nH]c3ncnc(N4CCOCC4)c23)cn1
inactive: Potency (OV90) | Potency (PA-1) | Potency (Tov-21-G) | Potency (Tov112D)

CC(=O)O[C@@H]1C(O)C[C@@]2(C)C(CC[C@@H](C)C23Cc2c(O)cc4c(c2O3)CNC4=O)C1(C)C (some centres not stated)
inactive: Potency (OV90) | Potency (PA-1) | Potency (Tov-21-G) | Potency (Tov112D)

CCOC(=O)COc1ccc2c(c1)C[C@@H](NC[C@H](O)c1cccc(Cl)c1)CC2
inactive: Potency (OV90) | Potency (PA-1) | Potency (Tov-21-G) | Potency (Tov112D)

CC1=CC[C@@]2(C)CC[C@@](O)(C(C)C)[C@@H]2[C@@H](O)C1
inactive: Potency (OV90) | Potency (PA-1) | Potency (Tov-21-G) | Potency (Tov112D)

CC(=O)OC1(C)CC(O)C2(O)C=COC(OC3OC(CO)C(O)C(O)C3O)C12 (configuration not stated)
inactive: Potency (OV90) | Potency (PA-1) | Potency (Tov-21-G) | Potency (Tov112D)

Cc1ccc(COC(=O)N2CC[C@@H](CNc3ncccn3)[C@@H](F)C2)cc1
inactive: Potency (OV90) | Potency (PA-1) | Potency (Tov-21-G) | Potency (Tov112D)

C[C@@H]1CC[C@]2(C(=O)O[C@@H]3O[C@H](CO[C@@H]4O[C@H](CO)[C@@H](O)[C@H](O)[C@H]4O)[C@@H](O)[C@H](O)[C@H]3O)CC[C@]3(C)C(=CCC4[C@@]5(C)CC[C@H](O)[C@](C)(C(=O)O)C5CC[C@]43C)[C@@H]2[C@]1(C)O (some centres not stated)
inactive: activity change, negative = cytotoxicity (OV90) 16.5% [at 11.6 µM] | activity change, negative = cytotoxicity (PA-1) 3.28% [at 11.6 µM] | activity change, negative = cytotoxicity (Tov-21-G) 4.06% [at 11.6 µM] | activity change, negative = cytotoxicity (Tov112D) -2.64% [at 11.6 µM]
